Screens deposited in PubChem BioAssay by National Center for Advancing Translational Sciences (NCATS).
LmPK inh: qHTS Assay for Inhibitors of Leishmania Mexicana Pyruvate Kinase (LmPK) | Q27686 | purified LmPK, Kinase-Glo ATP luminescence, 1 h | Potency, µM (titrated, usually from 57.5 µM), without a hit: at the highest dose activity change, negative = inhibition, actives largely listed as inhibitors | 290,000 tested, 0.37% active | AID 1721, 2009; note: potency is the fitted concentration of half-maximal effect; % is set by controls: 0 for no effect and ±100 for the full control effect
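0.1 nM LmPK, 0.5 mM PEP, 0.1 mM ADP; 50 mM imidazole pH 7.2, 7 mM MgCl2, 50 mM KCl; 1 h RT. Kinase-Glo luminescence readout, normalized to no-enzyme (full inhibition) and uninhibited wells.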
Shiga inhibitor: A qHTS for Small Molecule Inhibitors of Shiga Toxin | Vero cells, Shiga toxin protein synthesis inhibition reporter | inhibition, % at 38.7 µM | 290,000 tested, 9.2% active; in the data active = inhibition mostly above about 28%, no sharp cut-off; inactive = mostly below about 43%; note: 0% is about no effect
TbPYK inhibitor: qHTS of Trypanosoma Brucei Inhibitors; pyruvate kinase (Trypanosoma brucei), Q57TT1; 410,000 tested, 0.12% active; Potency, µM (top dose mostly 76.8 µM), for the others: at the highest dose activity, negative = inhibition, hits mostly inhibitors; TbPYK enzyme, Kinase-Glo Plus ATP luminescence, 45 min; note: potency is the fitted concentration of half-maximal effect; % is set by controls: 0 for no effect and ±100 for the full control effect; nearly all actives have a fitted effect of over 50% in size
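Luminescence from Kinase-Glo Plus, added after a 45-minute room-temperature reaction, served as the end-point read-out. The enzyme and substrate were preincubated with compound before ADP (130 uM final) initiated turnover. Concentration-effect curves came from normalized qHTS data.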
Cycloheximide cs: Cycloheximide Counterscreen for Small Molecule Inhibitors of Shiga Toxin | cell reporter, cycloheximide protein synthesis inhibition counterscreen | max response, % | 300,000 tested, 12% active | AID 2314, 2010; in the data active = max response mostly above about 13%, no sharp cut-off; inactive = mostly below about 14%; note: read at 38.3 µM for the half of the compounds with a filed dose; 0% is about no effect
Sm TGR inh: qHTS Assay for the Inhibitors of Schistosoma Mansoni Peroxiredoxins. Potency, µM (series often up to 114 µM), for the others: top-dose activity change, negative = inhibition, actives largely listed as inhibitors. purified TGR, DTNB reduction, TNB absorbance 405 nm. AID 485364, 2010. 360,000 tested, 3% active; note: potency is the fitted concentration of half-maximal effect; % is set by controls: 0 for no effect and ±100 for the full control effect; nearly all actives have a fitted effect of over 60% in size
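Kinetic colorimetric format: TGR-catalysed, NADPH-driven DTNB reduction monitored via TNB absorbance. Enzyme dispensed at 20 nM; compound exposure 15 min at room temperature before reaction start.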
Giardia FBPA inh: qHTS Assay for Inhibitors of Fructose-1,6-bisphosphate Aldolase from Giardia Lamblia. A8B2U2. purified Giardia FBPA. Potency, µM (top dose mostly 59.6 µM), inactives show top-dose activity, negative = inhibition, usual class: inhibitors. 290,000 tested, 0.71% active. AID 2451, 2010; note: potency is the fitted concentration of half-maximal effect; % is set by controls: 0 for no effect and ±100 for the full control effect; nearly all actives have a fitted effect of over 55% in size
Target sequence (A8B2U2 whole entry, looked up): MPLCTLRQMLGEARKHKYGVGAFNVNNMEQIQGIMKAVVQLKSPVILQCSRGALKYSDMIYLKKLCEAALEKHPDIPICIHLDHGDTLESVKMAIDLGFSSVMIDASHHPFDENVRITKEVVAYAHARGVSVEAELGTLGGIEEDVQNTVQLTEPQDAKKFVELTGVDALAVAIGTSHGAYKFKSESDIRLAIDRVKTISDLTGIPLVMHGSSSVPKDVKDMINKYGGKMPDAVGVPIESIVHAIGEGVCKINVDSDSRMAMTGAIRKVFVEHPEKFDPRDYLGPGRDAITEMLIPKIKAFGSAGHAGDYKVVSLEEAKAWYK
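Giardia FBPA (40 nM reagent) was preincubated 10 min at RT with compound (up to 57.5 uM final), then substrate plus GAPDH/TPI/NAD/arsenate coupling system with diaphorase/resazurin was added; resorufin fluorescence (525/598 nm) was read after 20 min.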
The depositor's hits bear a star; i = inactive; ? = inconclusive; / = not tested or not shown; [ ] = another dose, or the depositor's remark. The sample as a whole holds a higher share of hits than the screen did. Unless noted, calls come from the whole dose curve; as a rule, active = well fitted curve in the direction sought with a large enough effect; inconclusive = small, poorly fitted or top-dose-only effect, or another doubt; inactive = no such curve, though single readings can be large; an effect the other way counts as inactive or inconclusive.

SMILES	LmPK inh	Shiga inhibitor	TbPYK inhibitor	Cycloheximide cs	Sm TGR inh	Giardia FBPA inh
CC(C(=O)N1CCCC1)N(C)CC(=O)Nc1cccc(F)c1 (stereo not drawn)	/	/	4%	/	8.9µM*	/
C[C@@H](C(=O)N[C@@H](CO)Cc1ccccc1)[C@H]1C[C@]1(C)[C@H](NC(=O)OCc1ccccc1)c1ccccc1	/	/	/	/	/	-1%
O=C(Nc1ccc2ccccc2c1)[C@H]1C[C@@H]1[C@H](NP(=O)(c1ccccc1)c1ccccc1)c1ccccc1	/	/	/	/	/	-11%
Cc1cc(NS(=O)(=O)c2ccc(NC(=S)NC(=O)c3ccc(F)cc3)cc2)no1	1%	-12	-4%	1	?	0%
O=C1c2ccccc2C(=O)N1CCC(=O)N1CCCc2ccccc21	2%	65	-4%	34*	22%	6%
CCCOc1ccc(C(=O)Nc2ccc(Cl)c(-c3nc4ncccc4o3)c2)cc1	/	/	-14%	/	3%	/
CCOc1ccc(-c2cc(C(=O)NN)[nH]n2)cc1	-3%	44*	-8%	43*	-4%	4%
COc1cccc(C2C(C#N)=C(N)Oc3cc(C)n(Cc4ccccn4)c(=O)c32)c1OC (stereo not drawn)	2%	-17	-7%	-4	-16%	-11%
O=C(Nc1ccncc1)c1cc([N+](=O)[O-])ccc1Cl	/	/	/	/	/	2%
COc1cccc(C(=O)C2CN(c3ccccc3)CC2c2ccc(Cl)cc2)c1 (stereo not drawn)	2%	53	-4%	23*	-7%	1%
O=C(Nc1ccc(OC(F)(F)F)cc1)NC1CCC(Oc2ccc(C(=O)O)cc2)CC1 (stereo not drawn)	/	/	-1%	/	-8%	/
C/C(=N\NC(=O)c1csc2ccccc12)c1ccc(O)cc1	0%	32	2%	18*	-3%	-8%
CC(=O)Nc1cccc(NC(=O)Nc2cccc(F)c2)c1	-1%	17	-5%	9	11%	-3%
Cc1nc(N)sc1C(=O)Nc1ccccc1	?	68*	-11%	35*	0%	-23%
Cc1ccc(OCCCSc2ncccn2)cc1C	2%	74*	2%	44*	2%	-1%
Cc1ccc(Cn2c(SCC(=O)NCc3ccccc3Cl)nc3ccsc3c2=O)cc1	/	/	4%	/	0%	/
CC(CCc1ccccc1)NC(=O)Cn1c(=O)nc(-c2ccccc2F)c2cc(Cl)ccc21 (stereo not drawn)	/	/	-11%	/	5%	/
O=Cc1ccc(-c2cccs2)s1	/	/	-4%	/	/	/
COc1cc2c(cc1OC)C1O[C@](CCCCN3C(=O)c4ccccc4C3=O)(C2)Oc2c1c(=O)oc1ccccc21	-6%[11.5 µM]	i	/	-2	-17%[22.9 µM]	16%[12.9 µM]
CCc1cccc(NC(=O)CCn2c(=O)c3cccn3c3cccnc32)c1	/	/	2%	/	1%	/
Cc1ccccc1/C=C1\CCCc2ccccc2C1=O	?	80*	-16%	45*	-19%	-2%
COc1ccc(N(C(=O)CCl)C(C(=O)NCCc2ccccc2)c2cccs2)cc1Cl (stereo not drawn)	6%	-22	-8%	-6	10µM*	-10%
O=C(/C=C/c1ccccc1)OCc1ccccc1	/	/	6%	/	/	/
Cc1cccc(NC(=S)N(C)C)c1C	1%	30*	6%	-2	18%	-3%
O=C1CCCC1C(=O)Nc1ccc2ccccc2c1 (stereo not drawn)	0%	45*	5%	17*	2%	-1%
CC(/C=N/NC(=O)Cc1cccs1)=C\c1ccco1	6%	37	/	41*	?	-29%
COc1ccc(NC(=O)c2cccs2)cc1	?	78*	8%	41*	-8%	-5%
COc1ccc(/C(C)=N/NC(=S)NCCc2ccccc2)c(O)c1	-4%	-3	-2%	0	-20%	16%
CCCNC(=O)COCc1cc(-c2ccc(F)cc2)on1	/	/	-2%	/	9%	/
CCn1c(-c2nn(C)cc2Cl)n[nH]c1=S	-4%	1	?	-3	-1%	-28%
